Experimental data reported in PubChem BioAssay AID1159580 (chemical genetic matrix, 2015).
Hit rate of the full screen: of about 5,500 compounds, about 2,000 (36%) were called active. Roughly 18% stayed inconclusive and do not appear here. No stated cut-off is given here; in the data, active means normalized growth mostly below about 0.91 (no sharp cut-off); inconclusive means no clear call, values can overlap the other calls; inactive means mostly above about 0.92. The list shows a part of the results.

Assay: chemical genetic growth profiling, strain panel (AID 1159580);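 further: tested at 20 µM; growth read once vehicle control cultures reached saturation at 30 °C; 1 = growth at the plate median or of vehicle wells; lower values mean less growth of the strain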
Conditions: S. cerevisiae deletion strains, growth OD

Measured: normalized growth

CC1(C)c2ccccc2N(CCC(N)=O)C12C=Cc1c(ccc3ccccc13)O2 (stereo unspecified)
inactive: locus YAR019C, strain CDC15, active compounds read low 0.972 | locus YBL105C, strain PKC1, active compounds read low 0.968 | locus YBR135W, strain CKS1, active compounds read low 0.97 | locus YBR136W, strain MEC1, active compounds read low 0.95 | locus YBR160W, strain CDC28, active compounds read low 0.971 | locus YDL017W, strain CDC7, active compounds read low 0.965 | locus YDL028C, strain MPS1, active compounds read low 0.969 | locus YDL101C, strain DUN1, active compounds read low 0.955 | locus YDL108W, strain KIN28, active compounds read low 0.944 | locus YDL132W, strain cdc53, active compounds read low 0.964 | locus YDL214C, strain PRR2, active compounds read low 0.901 | locus YDR052C, strain DBF4, active compounds read low 0.97 | locus YDR054C, strain cdc34, active compounds read low 0.956 | locus YDR226W, strain ADK1, active compounds read low 0.973 | locus YDR477W, strain SNF1, active compounds read low 0.939 | locus YER123W, strain YCK3, active compounds read low 0.865 | locus YER133W, strain GLC7, active compounds read low 0.927 | locus YFL009W, strain cdc4, active compounds read low 0.979 | locus YFL029C, strain CAK1, active compounds read low 0.964 | locus YFR003C, strain YPI1, active compounds read low 0.959 | locus YFR019W, strain FAB1, active compounds read low 0.943 | locus YFR028C, strain CDC14, active compounds read low 0.981 | locus YGR040W, strain KSS1, active compounds read low 0.92 | locus YGR052W, strain FMP48, active compounds read low 0.968 | locus YGR092W, strain DBF2, active compounds read low 0.906 | locus YHR030C, strain SLT2, active compounds read low 1.04 | locus YHR079C, strain IRE1, active compounds read low 0.973 | locus YHR082C, strain KSP1, active compounds read low 0.97 | locus YHR205W, strain SCH9, active compounds read low 0.956 | locus YIL147C, strain SLN1, active compounds read low 0.971 | locus YJL095W, strain BCK1, active compounds read low 0.975 | locus YJL128C, strain PBS2, active compounds read low 0.907 | locus YJL157C, strain FAR1, active compounds read low 0.896 | locus YJR016C, strain ILV3, active compounds read low 0.969 | locus YJR066W, strain TOR1 (second series), active compounds read low 0.891 | locus YJR066W, strain TOR1, active compounds read low 0.962 | locus YKL048C, strain ELM1, active compounds read low 0.912 | locus YKL067W, strain YNK1, active compounds read low 0.918 | locus YKL101W, strain HSL1, active compounds read low 0.908 | locus YKL193C, strain SDS22, active compounds read low 0.959 | locus YKL203C, strain TOR2, active compounds read low 0.985 | locus YLR113W, strain HOG1, active compounds read low 0.919 | locus YLR133W, strain CKI1, active compounds read low 0.944 | locus YLR403W, strain SFP1, active compounds read low 0.915 | locus YML070W, strain DAK1, active compounds read low 0.883 | locus YMR001C, strain CDC5, active compounds read low 0.966 | locus YMR205C, strain PFK2 (second series), active compounds read low 0.926 | locus YMR277W, strain FCP1, active compounds read low 0.968 | locus YNL006W, strain LST8, active compounds read low 0.986 | locus YNL020C, strain ARK1, active compounds read low 0.915 | locus YNL161W, strain CBK1, active compounds read low 0.966 | locus YNL183C, strain NPR1, active compounds read low 0.989 | locus YNL207W, strain RIO2, active compounds read low 0.96 | locus YNL222W, strain SSU72, active compounds read low 0.962 | locus YNL307C, strain MCK1 (second series), active compounds read low 0.922 | locus YOL078W, strain AVO1, active compounds read low 0.96 | locus YOL136C, strain PFK27, active compounds read low 0.907 | locus YOR061W, strain CKA2, active compounds read low 0.889 | locus YOR119C, strain RIO1, active compounds read low 0.968 | locus YOR231W, strain MKK1, active compounds read low 0.95 | locus YOR329C, strain SCD5, active compounds read low 0.971 | locus YPL031C, strain PHO85, active compounds read low 0.921 | locus YPL153C, strain RAD53, active compounds read low 0.931 | locus YPL204W, strain HRR25, active compounds read low 0.937 | locus YPL209C, strain IPL1, active compounds read low 0.966 | locus YPL256C, strain CLN2, active compounds read low 0.925 | locus YPR025C, strain CCL1, active compounds read low 0.973 | locus YPR106W, strain ISR1, active compounds read low 0.957 | locus YPR111W, strain DBF20, active compounds read low 0.963 | strain NNK1, active compounds read low 0.944 | strain TSCII, active compounds read low 0.97
